# Over roughly 33,000 sequences, “normalized occupancy” has its median near 0.075; the highest 2% begin near 0.095. This excerpt belongs to a sample that is enriched for the highest values.
# Molecular target: MaxL homodimer (Homo sapiens, UniProt P61244 1-160)
# Test: universal protein-binding microarray (PBM); PBS-based mixture, 10 nM His-tagged protein dimer, 2% milk, 200 ng/uL BSA, 50 ng/uL salmon testes DNA, 0.02% TX-100; detection with Alexa 488 anti-His antibody;; high values mean tight binding
# Conditions: protein: recombinant; tags: C-terminal His-tag (pET21a); chain copies: 2; dsDNA, one strand shown
# Procedure, shortened: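 Binding occupancy is a fluorescence intensity normalised to the intensity of the highest-ranked sequence word. Those intensities came from 8-mers on Agilent 4 x 44 K 'all 10-mer' universal arrays incubated with 10 nM His-tagged protein dimer. Bound protein was detected with 10 ng/μL fluorophore-conjugated anti-His antibody before scanning on a GenePix 4400A.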
# Sequence of MaxL homodimer (P61244 whole entry): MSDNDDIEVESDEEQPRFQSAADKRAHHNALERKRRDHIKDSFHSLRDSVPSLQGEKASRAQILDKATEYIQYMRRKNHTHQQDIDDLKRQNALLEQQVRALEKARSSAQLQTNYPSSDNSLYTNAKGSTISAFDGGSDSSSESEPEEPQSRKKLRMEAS
row,Sequence,binding signal [normalized occupancy]
1,CACGGGGA,0.0894
2,CCCACGAA,0.0758
3,AACTGTAC,0.0732
4,ATGAAGCG,0.0749
5,CTCGTGTC,0.0959
6,CCTGCTGA,0.0756
7,AAACACGG,0.0741
8,CTATAGTA,0.0737
9,AGTGGTCG,0.0719
10,GTATGATA,0.0877
11,CATGTACG,0.0957
12,CGTGTGCA,0.0981
13,ACACCAGT,0.0764
14,AGATGAGG,0.0788
15,ATCCACAA,0.077
16,ACGTGAAT,0.0824
17,ATCGTGGG,0.0895
18,GAGCATAC,0.0789
19,TCCGAAAA,0.0774
20,CTACCACA,0.0867
21,GATTTGAC,0.0751
22,CGCGTCGA,0.0756
23,AATTCGAG,0.0732
24,ACATGGGA,0.0901
25,CATCCCAG,0.0743
26,CACTGCTG,0.0746

row,Sequence,binding signal [normalized occupancy]
1,ATCGCGTG,0.127
2,CCCCATGC,0.107
3,CAACGTTC,0.0755
4,CCTTTGTA,0.0734
5,CGCTGACA,0.0773
6,CCCACGAG,0.0996
7,CACGTTGC,0.131
8,AGCTGCCA,0.0736
9,CCCCTAAC,0.0774
10,CGATTAAG,0.0743
11,ACAATGTA,0.085
12,GACAGTAA,0.0794
13,CACATGAA,0.104
14,AGACACAT,0.0849
15,AAAATTGA,0.0757
16,AAAGCGTT,0.0746
17,ATCATATC,0.0861
18,CACGCCTA,0.0938
19,CATGGGGG,0.0995
20,GTTTCGCA,0.0757
21,AAGAGGGC,0.0738
22,CATGCAAG,0.0837
23,ACACGCAC,0.0931
24,AAGTGCAC,0.0774
25,AATCACGA,0.0856
26,CATACATA,0.0846

row,Sequence,binding signal [normalized occupancy]
1,AATTCCGA,0.0729
2,AATGCGGC,0.0814
3,ATCATGCA,0.0894
4,CTGTCGTA,0.0747
5,AATGTGCC,0.0816
6,CCCCCACA,0.0839
7,CATTGACG,0.0792
8,GTAGTCTA,0.0723
9,ATTGAACG,0.082
10,GGCTAGCA,0.0747
11,ATATATGC,0.0867
12,CACAATGG,0.0783
13,CTCATTCC,0.0776
14,CCGTGATC,0.0778
15,ACACATTA,0.0926
16,CTTGCGTA,0.0773
17,CCTCATGA,0.0951
18,GAATTATA,0.0789
19,GCCGTGCA,0.0768
20,CTCGTGAA,0.0894
21,ACACGCGA,0.116
22,ATTTTAAC,0.0737
23,AGCATCCG,0.0757
24,AGCCCAAA,0.0722
25,AGCGTGAT,0.1
26,CTACGTGC,0.0865

row,Sequence,binding signal [normalized occupancy]
1,ACACGTTG,0.128
2,AATGGTTA,0.0807
3,CACCCATG,0.1
4,CGCTAATC,0.0771
5,ACACGTAG,0.0822
6,CACAAGAG,0.0792
7,TCTTTCAA,0.0757
8,CACATATG,0.095
9,AGCATGCT,0.134
10,GCGACGCA,0.0736
11,AAACAGTA,0.0764
12,CCGTGCTA,0.0812
13,GCCGTGGA,0.0736
14,AAGAGGAA,0.0726
15,GTTCCCTA,0.0721
16,CATCGTGG,0.0917
17,TGGCTAAA,0.074
18,CATGCCAG,0.0874
19,TACATGTA,0.0978
20,CTCCACCA,0.075
21,TCGTGACA,0.0851
22,ACATATGA,0.0952
23,AAAAGGGA,0.0725
24,CCTCGCCG,0.0725
25,AGTATTAT,0.0827
26,ACATGTAC,0.0958

row,Sequence,binding signal [normalized occupancy]
1,CTCCATGC,0.0969
2,ATGTGTCC,0.0851
3,ACTATTCG,0.0759
4,CCCATGAC,0.0853
5,CACCTGGG,0.0841
6,ACGTGGAC,0.106
7,ACACAGGC,0.0789
8,ATGCATGC,0.126
9,AGACACGC,0.0922
10,AAGGCATA,0.0742
11,ACAATGTC,0.079
12,AGGATGTA,0.0795
13,AGGCATGG,0.0974
14,AGCGCCTA,0.0724
15,AGTCGTAT,0.0756
16,ATCGCATG,0.108
17,CCGCACGC,0.0999
18,GACGCGAC,0.0735
19,AGCTCCAT,0.0804
20,GCGCGTGA,0.106
21,ATACATGC,0.104
22,TATAAGAA,0.0821
23,ATGCGAGG,0.0841
24,CCACATAG,0.0803
25,GGCGTGTA,0.0895
26,AAGCACGC,0.0949

row,Sequence,binding signal [normalized occupancy]
1,AATGTACA,0.0818
2,AATGTGTC,0.095
3,CCCCCGCG,0.0757
4,GTGTGGGA,0.0899
5,CAACGCGA,0.0767
6,TATCTTAA,0.0728
7,AATGTGTG,0.0963
8,AGCGTGAA,0.0854
9,AGCATAGG,0.0718
10,GCATGTAC,0.0973
11,AAGGACAC,0.0757
12,CTGCGTGA,0.0818
13,TTAATGAA,0.0772
14,AAGTGGGA,0.0771
15,CAATGTGA,0.0948
16,AAGCGTTA,0.0738
17,CCTATTAA,0.0743
18,GTTTAGAA,0.0757
19,ATACATGA,0.0834
20,ACCACACA,0.085
21,ACAACATG,0.0952
22,ACCACAGG,0.0732
23,AAACGCGT,0.08
24,ATGGCTGC,0.0809
25,GGCGCACA,0.0793
26,ATGCCAAA,0.0777

row,Sequence,binding signal [normalized occupancy]
1,GTACGGAA,0.0756
2,CAGATGCG,0.078
3,AACATGGC,0.0896
4,CCGCTTAC,0.0724
5,ATGCGCAG,0.0789
6,CCACATCA,0.0798
7,CGCGGGAC,0.0733
8,GAGGGGAA,0.0755
9,GGTAACTA,0.077
10,GCACATGC,0.159
11,GAAAGCGC,0.0724
12,ACACGTGC,0.567
13,CCATTCGC,0.0743
14,AAGAGCAG,0.0746
15,CAAATCTA,0.0804
16,CCACACGA,0.0959
17,CGCGTAAC,0.0752
18,CTGAAAAC,0.0806
19,ACGTGAGA,0.0981
20,ACTGCATG,0.0859

# Source: paper PMC4242493, “Sequence specificity incompletely defines the genome-wide occupancy of Myc”
